The source made the active and inactive calls. The call rests on the fitted dose curve; in most records, active means well fitted curve in the direction sought with a large enough effect in the repeat runs; inconclusive means weak or mixed curves; inactive means flat fitted curve, though single readings scatter.

Experimental findings from PubChem BioAssay (Tox21) are described below.
On the % scale 0 is the no-effect control and ±100 the full control effect.

A short description of one experiment: qHTS assay to test for compound auto fluorescence at 460 nm (blue) in HEK293 cells (AID 720678). To be noted: blue autofluorescence 405/460 nm; series mostly up to 46 µM; fluorescence, % of triamterene: at the top concentration. The gist of the method: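 Auto fluorescence in the blue band was quantified as triamterene equivalency. HEK293 cells were seeded at 2,000/well, dosed after a 4-5 hr attachment, and kept overnight at 37C before the 405/460 nm reading.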
As to `CC(C)=CCCC(C)CC(=O)O` (centres undefined), the “fluorescence, % of triamterene” value is 0.0686% [at 91.3 µM] (inactive).

For the compound `NCCc1cnc[nH]1`, the “fluorescence, % of triamterene” value was -0.199% (inactive).

With `CCCCOCCOCCOCc1cc2c(cc1CCC)OCO2`, the compound was classed as inactive.

Turning to `C=C1CC[C@H]2C[C@@H]1C2(C)C`, the “fluorescence, % of triamterene” value was 0.151% [at 91.3 µM] (inactive).

For the compound `CC(C)OC(=O)c1ccccc1`, the “fluorescence, % of triamterene” value was -0.121% [at 95.7 µM] (inactive).

Take `O=Cc1cccc([N+](=O)[O-])c1`: the “fluorescence, % of triamterene” value was -0.0703% [at 91.3 µM] (inactive).

With `Cc1ccc(C#N)cc1`, the “fluorescence, % of triamterene” value is -0.297% [at 91.3 µM] (inactive).

Take `CCC=O`: the “fluorescence, % of triamterene” value was -0.108% [at 95.7 µM] (inactive).

Consider `CC/C=C\CC/C=C/CO`, for which the “fluorescence, % of triamterene” value is -0.0852% [at 91.3 µM] (inactive).

Turning to `COC(=O)CCSCCC(=O)OC`, the “fluorescence, % of triamterene” value was 0.0326% [at 91.3 µM] (inactive).

With `FC1(F)C(F)(F)C(F)(F)C2(F)C(F)(F)C(F)(F)C(F)(F)C(F)(F)C2(F)C1(F)F` (centres undefined), the “fluorescence, % of triamterene” value is 0.093% (inactive).

In the case of `Cc1[nH]c(=O)c(C#N)cc1-c1ccc2nccn2c1`, the “fluorescence, % of triamterene” value was 0.144% (inactive).

Turning to `CCO/C([O-])=N/c1c[n+](N2CCOCC2)no1`, the “fluorescence, % of triamterene” value was -0.0299% [at 18.6 µM] (inactive).

Take `OC1CCCCC1c1ccccc1` (centres undefined): the “fluorescence, % of triamterene” value was -0.0307% [at 91.3 µM] (inactive).

Consider `CC(C)(O)C(=O)c1ccccc1`, for which the “fluorescence, % of triamterene” value was -0.0153% [at 91.3 µM] (inactive).

In the case of `COC(=O)C1=C(C)NC(C)=C(C(=O)OC)C1c1ccccc1[N+](=O)[O-]`, the outcome was inactive.

Turning to `C[C@H](NC(CCc1ccccc1)C(=O)O)C(=O)N1CCC[C@H]1C(=O)O` (some centres undefined), the “fluorescence, % of triamterene” value is 0.0573% (inactive).

On to `Nc1c[n+](N2CCOCC2)no1`, for which the “fluorescence, % of triamterene” value was 0.4% (inactive).

As to `O=c1cc(-c2ccccc2)oc2ccccc12`, the compound was classed as inactive.

In the case of `CCOc1ccc(C(=O)OCCN(CC)CC)cc1`, the “fluorescence, % of triamterene” value is -0.126% (inactive).

On to `Cc1nc2c([nH]1)c(=O)n(C)c(=O)n2Cc1ccco1`, for which the “fluorescence, % of triamterene” value is 0.0824% (inactive).

Turning to `CC(=O)N(CC(O)CO)c1c(I)c(C(=O)NCCO)c(I)c(C(=O)NCC(O)CO)c1I` (centres undefined), the “fluorescence, % of triamterene” value is -0.0532% (inactive).

With `CCCC(=O)O[C@]1(C(=O)CO)CC[C@H]2[C@@H]3CCC4=CC(=O)CC[C@]4(C)[C@H]3[C@@H](O)C[C@@]21C`, the “fluorescence, % of triamterene” value is -0.302% (inactive).

Turning to `CCCCCCCCCCCCCCCCC`, the “fluorescence, % of triamterene” value was -0.0263% [at 91.3 µM] (inactive).

For `CO[C@]12C[C@@H](COC(=O)c3cncc(Br)c3)CN(C)[C@@H]1Cc1cn(C)c3cccc2c13`, the “fluorescence, % of triamterene” value is 1.02% (inactive).

Take `NCCCNCCSP(=O)(O)O`: the “fluorescence, % of triamterene” value was -0.0785% (inactive).

As for `CC(=O)OC/C=C(\C)CC/C=C(\C)CCC=C(C)C`, the “fluorescence, % of triamterene” value is 0.247% [at 91.3 µM] (inactive).

In the case of `CC(C)(C)c1ccc(O)c(O)c1`, the outcome was inactive.

Turning to `C=C(C)CS(=O)(=O)O`, the “fluorescence, % of triamterene” value is -0.0261% [at 91.3 µM] (inactive).

For the compound `NC(CSCC(=O)O)C(=O)O` (centres undefined), the “fluorescence, % of triamterene” value is -0.587% (inactive).

On to `CO/N=C(/C(=O)N[C@@H]1C(=O)N2C(C(=O)OCOC(=O)C(C)(C)C)=C(C)CS[C@H]12)c1csc(N)n1`, for which the “fluorescence, % of triamterene” value is -0.0842% (inactive).

`CC(C)(c1ccc(O)cc1)c1ccc(O)cc1`: the call was inactive.

For the compound `O=C1CCCN1C1CCCCC1`, the “fluorescence, % of triamterene” value was -0.0052% [at 91.3 µM] (inactive).

Regarding `CC(C)NC(=O)NC(C)C`, the “fluorescence, % of triamterene” value was 0.0553% [at 91.3 µM] (inactive).

On to `CCOC(=O)CC(C)=O`, for which the “fluorescence, % of triamterene” value was -0.33% [at 91.3 µM] (inactive).

For `CN(C)CCCN1c2ccccc2CCc2ccc(Cl)cc21`, the compound was called inactive.

As to `CC(C)(C)c1nnc(NS(=O)(=O)c2ccccc2)s1`, the “fluorescence, % of triamterene” value was -0.0272% (inactive).

For `O=C(O)CN(CCOCCOCCN(CC(=O)O)CC(=O)O)CC(=O)O`, the “fluorescence, % of triamterene” value was -0.156% (inactive).

In the case of `CCCCNC(=O)NCCCC`, the “fluorescence, % of triamterene” value is -0.028% [at 91.3 µM] (inactive).

Another experiment in a line: qHTS assay to test for compound auto fluorescence at 590 nm (red) in HEK293 cells (AID 720679). As to conditions: red autofluorescence 540/590 nm; series mostly up to 46 µM; fluorescence, % of fluorescent control: at the top concentration. In outline:
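Autofluorescence equivalency to Rose Bengal sodium, 540/590nm, in HEK293 cells exposed overnight to 23 nL compound per well.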
On to `CC(C)=CCCC(C)CC(=O)O` (centres undefined), for which the “fluorescence, % of fluorescent control” value is 0.0901% [at 91.3 µM] (inactive).

With `NCCc1cnc[nH]1`, the “fluorescence, % of fluorescent control” value was -0.271% (inactive).

For the compound `CCCCOCCOCCOCc1cc2c(cc1CCC)OCO2`, the outcome was inactive.

For the compound `C=C1CC[C@H]2C[C@@H]1C2(C)C`, the “fluorescence, % of fluorescent control” value was -0.163% [at 91.3 µM] (inactive).

Regarding `CC(C)OC(=O)c1ccccc1`, the “fluorescence, % of fluorescent control” value was 0.0599% [at 95.7 µM] (inactive).

`O=Cc1cccc([N+](=O)[O-])c1`: the “fluorescence, % of fluorescent control” value is -0.205% [at 91.3 µM] (inactive).

Regarding `Cc1ccc(C#N)cc1`, the “fluorescence, % of fluorescent control” value was -0.398% [at 91.3 µM] (inactive).

With `CCC=O`, the “fluorescence, % of fluorescent control” value is 0.197% [at 95.7 µM] (inactive).

For the compound `CC/C=C\CC/C=C/CO`, the “fluorescence, % of fluorescent control” value was -0.132% [at 91.3 µM] (inactive).

For `COC(=O)CCSCCC(=O)OC`, the “fluorescence, % of fluorescent control” value was -0.294% [at 91.3 µM] (inactive).

In the case of `FC1(F)C(F)(F)C(F)(F)C2(F)C(F)(F)C(F)(F)C(F)(F)C(F)(F)C2(F)C1(F)F` (centres undefined), the “fluorescence, % of fluorescent control” value was 0.129% (inactive).

Turning to `Cc1[nH]c(=O)c(C#N)cc1-c1ccc2nccn2c1`, the “fluorescence, % of fluorescent control” value is -0.0638% (inactive).

With `CCO/C([O-])=N/c1c[n+](N2CCOCC2)no1`, the “fluorescence, % of fluorescent control” value is 0.0743% [at 18.6 µM] (inactive).

Regarding `OC1CCCCC1c1ccccc1` (centres undefined), the “fluorescence, % of fluorescent control” value is -0.13% [at 91.3 µM] (inactive).

`COC(=O)C1=C(C)NC(C)=C(C(=O)OC)C1c1ccccc1[N+](=O)[O-]`: the compound was called inactive.

For `C[C@H](NC(CCc1ccccc1)C(=O)O)C(=O)N1CCC[C@H]1C(=O)O` (some centres undefined), the “fluorescence, % of fluorescent control” value was 0.145% (inactive).

For `Nc1c[n+](N2CCOCC2)no1`, the “fluorescence, % of fluorescent control” value is -0.109% (inactive).

Take `CCOc1ccc(C(=O)OCCN(CC)CC)cc1`: the “fluorescence, % of fluorescent control” value is -0.172% (inactive).

With `Cc1nc2c([nH]1)c(=O)n(C)c(=O)n2Cc1ccco1`, the “fluorescence, % of fluorescent control” value was 0.426% (inactive).

Consider `CC(=O)N(CC(O)CO)c1c(I)c(C(=O)NCCO)c(I)c(C(=O)NCC(O)CO)c1I` (centres undefined), for which the “fluorescence, % of fluorescent control” value was -0.889% (inactive).

`CCCC(=O)O[C@]1(C(=O)CO)CC[C@H]2[C@@H]3CCC4=CC(=O)CC[C@]4(C)[C@H]3[C@@H](O)C[C@@]21C`: the “fluorescence, % of fluorescent control” value is 0.082% (inactive).

As to `CCCCCCCCCCCCCCCCC`, the “fluorescence, % of fluorescent control” value was 0.116% [at 91.3 µM] (inactive).

Regarding `CO[C@]12C[C@@H](COC(=O)c3cncc(Br)c3)CN(C)[C@@H]1Cc1cn(C)c3cccc2c13`, the “fluorescence, % of fluorescent control” value is -0.0213% (inactive).

In the case of `CC(=O)OC/C=C(\C)CC/C=C(\C)CCC=C(C)C`, the “fluorescence, % of fluorescent control” value is 0.272% [at 91.3 µM] (inactive).

As to `C=C(C)CS(=O)(=O)O`, the “fluorescence, % of fluorescent control” value is -0.0355% [at 91.3 µM] (inactive).

As to `NC(CSCC(=O)O)C(=O)O` (centres undefined), the “fluorescence, % of fluorescent control” value is -0.438% (inactive).

On to `CO/N=C(/C(=O)N[C@@H]1C(=O)N2C(C(=O)OCOC(=O)C(C)(C)C)=C(C)CS[C@H]12)c1csc(N)n1`, for which the “fluorescence, % of fluorescent control” value is 0.152% (inactive).

Turning to `CC(C)(c1ccc(O)cc1)c1ccc(O)cc1`, the result was inactive.

With `O=C1CCCN1C1CCCCC1`, the “fluorescence, % of fluorescent control” value was -0.0161% [at 91.3 µM] (inactive).

Turning to `CC(C)NC(=O)NC(C)C`, the “fluorescence, % of fluorescent control” value was -0.0712% [at 91.3 µM] (inactive).

`CCOC(=O)CC(C)=O`: the “fluorescence, % of fluorescent control” value is 0.313% [at 91.3 µM] (inactive).

As for `CN(C)CCCN1c2ccccc2CCc2ccc(Cl)cc21`, the outcome was inactive.

Consider `CC(C)(C)c1nnc(NS(=O)(=O)c2ccccc2)s1`, for which the “fluorescence, % of fluorescent control” value is -0.0158% (inactive).

On to `O=C(O)CN(CCOCCOCCN(CC(=O)O)CC(=O)O)CC(=O)O`, for which the “fluorescence, % of fluorescent control” value is -0.886% (inactive).

For the compound `CCCCNC(=O)NCCCC`, the “fluorescence, % of fluorescent control” value was -0.14% [at 91.3 µM] (inactive).
